Screening data as filed in PubChem.
Peg3 imprint – qHTS Assay for Compounds that Induce Erasure of Genomic Imprints; mouse ES Peg3-LacZ reporter, beta-gal luminescence, 40 h; hit rate 0.02% among 110,000; Potency, µM (top dose mostly 60.7 µM), for inactives: top-dose activity change, positive = activation, most hits filed as activators
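Each well holds 300 Peg3LacZ-Neo (maternal) female ES cells incubated 40 h at 37C, 5% CO2. LacZ is measured by BetaGlo luminescence, with AC50 and maximum efficacy derived from dose-response curves.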
p53ts 39C kill – qHTS Screen for Compounds that Selectively Target Cancer Cells with p53 Mutations: Cytotoxicity of p53ts Cells at the Nonpermissive Temperature | AID 902, 2007 | hit rate 1.5% among 130,000 | Potency, µM (top dose mostly 46.1 µM), without a hit: at the top dose activity change, negative = cell killing, actives largely listed as cytotoxic | H1299-p53A138V viability at 39C, ATP luminescence, 24 h; also: % is scaled to controls: 0 for no effect and ±100 for the full control effect; nearly all actives have a fitted effect of over 55% in size
p53ts 32C tox – qHTS Screen for Compounds that Selectively Target Cancer Cells with p53 Mutations: Cytotoxicity of p53ts Cells at the Permissive Temperature; H1299-p53A138V at 32C, ATP luminescence viability, 24 h; Potency, µM (titrated, usually from 46.1 µM), for the others: top-dose activity change, negative = cytotoxicity, usual class: cytotoxic; hit rate 0.93% among 130,000;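 also: 0% = DMSO and -100% = full killing by reference compound; nearly all actives have a fitted effect of over 55% in size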
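H1299-p53 A138V cells (temperature-sensitive p53) exposed 24 h to up to 46 uM compound at 32C, where p53 is wild-type in conformation. Viability read as ATP luminescence and normalised to DMSO and 100 uM tamoxifen. AC50 fitted with the Hill equation.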
* = called active by the depositor; ? = inconclusive; . = no result shown; [ ] = remark or other dose. Most compounds without a hit are left out; they make up all but 1.8% or so of the library. Calls follow the shape of the dose curve; as a rule, active = well fitted curve in the direction sought with a large enough effect; inconclusive = small, poorly fitted or top-dose-only effect, or another doubt; inactive = no such curve, though single readings can be large; an effect the other way counts as inactive or inconclusive. Potency is read from the fitted curve at half-maximal effect.

SMILES	Peg3 imprint	p53ts 39C kill	p53ts 32C tox
CCCOc1ccc(N2C(=O)CC(SCCN)C2=O)cc1 (stereo not drawn)	-78.5%	10µM*	12.6µM*
C#CCOC(=O)NC(/C=C/CCCC)c1ccccc1 (stereo not drawn)	-7.2%	3.2%	5.8%
Oc1ccc(NCc2ccc(OCc3ccccc3Cl)cc2)cc1	-65.0%[10.9 µM]	10µM*	?
COc1cccc(-c2nnc(-c3ccc(C(F)(F)F)cc3)o2)c1	.	-7.0%	-3.4%
COc1ccc(CNc2nc3c(-c4cccc(C)c4)nnn3c3ccccc23)cc1	-9.1%[10.9 µM]	?	-5.5%
CN(C)S(=O)(=O)c1ccc(Nc2ccc(O)c3c2C(=O)c2c([N+](=O)[O-])ccc(O)c2C3=O)cc1	?	-2.8%[9.22 µM]	-4.5%[9.22 µM]
COCCNc1nc(-c2ccc(C(=O)N(C)C)cc2)nc2ccccc12	-14.1%	?	?
CSc1cccc(Nc2cc(C(=O)NC3CCCCC3)c3ccccc3n2)c1	-12.5%[10.9 µM]	-21.5%	4.6%
O=C(Nc1ccc(N2CCCCC2)cc1)c1ccc(F)cc1	-82.7%	?	7.94µM*
Cc1ccc(-c2n[nH]c3c2C(c2cccc(O)c2)N(c2ccc(C(=O)O)cc2)C3=O)cc1 (stereo not drawn)	-7.0%[10.9 µM]	-0.7%	-19.1%
O=C(NCCSc1ccccc1)c1ccccc1	-51.9%	-9.4%	-6.4%
C=C/C(C)=C/[C@]1(C)SC(=O)C(C)=C1O	.	22.4%	5.5%
CCOc1ccc(-c2nc3ccccc3c(=O)o2)cc1	-35.6%[10.9 µM]	2.51µM*	2.51µM*
O=C(Cc1cccs1)Nc1c(C(=O)Nc2ccc(F)cc2)oc2ccccc12	?	5.0%	-3.6%
COc1ccc(C2CC(c3c(O)cc(C)oc3=O)=NCCS2)c(OC)c1 (stereo not drawn)	-16.5%	2.51µM*	3.98µM*
CCCCOC(=O)c1ccc(NS(=O)(=O)c2c(C)nc3scc(C)n3c2=O)cc1	-17.4%[10.9 µM]	-12.3%	20.2%
COc1ccc(Nc2nc3c(S(=O)(=O)c4ccccc4)nnn3c3ccc(Cl)cc23)cc1	-5.3%[10.9 µM]	10µM*	?
O=C(Nc1nc2ccccc2[nH]1)C1CCCO1 (stereo not drawn)	-76.7%	-0.9%	-6.8%
CN1CCN([C@@H]2Cc3ccccc3Sc3ccc(Cl)cc32)CC1	.	15.8µM*	20µM*
COc1cc(-c2cc(C(=O)N3CCN(c4ccccn4)CC3)c3ccccc3n2)cc(OC)c1OC	-10.7%	-8.6%	14.3%
COc1ccc(-c2nc3ccccc3n2Cc2ccc(Cl)cc2)cc1	?	37.8%	-7.1%
CCOC(=O)c1ccc(N2C(=O)c3n[nH]c(-c4cccs4)c3C2c2cccc(F)c2)cc1 (stereo not drawn)	-6.7%[10.9 µM]	6.31µM*	16.6%
Cc1ccc(C)c(-n2nnnc2Sc2nnnn2-c2ccccc2)c1	-26.7%	10µM*	-14.0%
Cn1nnnc1SCCNCc1ccccc1OCc1ccc(Cl)cc1Cl	-14.6%[10.9 µM]	?	-10.3%
O=C1c2c(O)ccc([N+](=O)[O-])c2C(=O)c2c([N+](=O)[O-])ccc(O)c21	-37.2%	15.8µM*	0.1%[1.84 µM]
SMILES	Peg3 imprint	p53ts 39C kill	p53ts 32C tox
Cc1ccc(NC(=O)c2nc(S(=O)(=O)Cc3ccc(F)cc3)ncc2Cl)cc1C	-39.7%[10.9 µM]	2.51µM*	15.8µM*
CCOc1ccc(C(=O)Nc2ccc3nc(Nc4cccc(C(F)(F)F)c4)cc(C)c3c2)cc1OCC	.	.	0.4%
CC(C)NC(=O)c1ccc2c(c1)nc1n2CCCCC1	-5.2%[10.9 µM]	-17.9%	-25.0%
O=C(c1ccco1)N1CCN(C(=O)C(Cc2ccccc2)NS(=O)(=O)c2cccs2)CC1 (stereo not drawn)	3.16µM*	2.7%	6.0%
O=C(Nc1nc(=O)c2ccccc2s1)c1ccc(F)cc1	.	10.7%	-10.7%
Cc1ccccc1C(=O)Nc1c(C)nc2ccccn2c1=O	13.7%[10.9 µM]	24.1%	0.7%
O=C(NCc1ccc(F)cc1)c1cccc(N2CCCS2(=O)=O)c1	-11.0%[10.9 µM]	-9.2%	-5.6%
CCCCN(CC)CCCn1cnc2c([nH]c3ccc(Cl)cc32)c1=O	-13.0%[10.9 µM]	-35.6%	-10.3%
COc1cccc(-n2c(=O)c3sc4ccccc4c3n(CC(=O)NC3CCCCC3)c2=O)c1	-5.5%[10.9 µM]	6.2%	2.7%
Cc1ccc(CNc2cc(C)nc3nc(-c4cccc(C)c4)nn23)cc1	-13.7%[10.9 µM]	?	-2.7%
CCOc1ccccc1NC(=O)CSc1nnc2[nH]c(=O)cc(-c3ccccc3)n12	?	?	3.6%
O=C(Nc1ccc2c(c1)OCCO2)c1cccnc1	-55.6%	-25.8%	?
COc1ccc(-c2cn3nc(N4CCC(C(=O)NCc5cccc(Cl)c5)CC4)sc3n2)cc1	.	.	-7.9%
COc1ccccc1CNc1nc(-c2ccco2)nn1S(=O)(=O)c1ccc(C)cc1	-9.9%[10.9 µM]	-22.7%	0.4%
CN(C)c1ccc(-c2nc(N(C)C)c3ccccc3n2)cc1	-8.2%	-23.4%	-16.9%
Cc1ccc(-n2ncc3c(NC4CCCCC4)ncnc32)cc1	-10.3%[10.9 µM]	7.94µM*	?
O=C(Cn1c(=O)n(-c2ccccc2)c(=O)c2ccc(C(=O)NCc3ccc4c(c3)OCO4)cc21)Nc1ccc(Br)cc1	11.6%[10.9 µM]	-25.9%	-0.9%
CCCCN(C)CCCNC(=O)Cn1ncc2c3ccccc3n(Cc3cc(C)ccc3C)c2c1=O	27.1%[10.9 µM]	2.51µM*	-6.4%
O=C(/C=C/c1cn(CC(O)CN2CCCCCC2)c2ccccc12)c1ccccc1 (stereo not drawn)	-10.7%[10.9 µM]	?	-12.8%
Cc1ccc(Cn2c(CO)cnc2SCC(=O)Nc2ccc(C)c(Cl)c2)cc1	-11.1%[10.9 µM]	12.6µM*	-2.2%
CCN1CCN(c2cc(C)c3cc(NC(=O)/C=C/c4cccc(Cl)c4)ccc3n2)CC1	-19.6%[10.9 µM]	3.16µM*	?
COc1ccccc1N=c1oc2cc(O)ccc2cc1C(=O)NCC1CCCO1 (stereo not drawn)	-73.5%	-14.5%	-12.0%
COC(=O)c1c(NC(=O)c2ccc(C)o2)sc2c1CCCCC2	-34.1%	-28.2%	-12.7%
CCN(CCCNC(=O)c1nn(-c2ccc(C)cc2)c(=O)c2c1c1ccccc1n2C)c1cccc(C)c1	25.1%[10.9 µM]	-16.0%	-12.5%
CCOC(=O)C(C)Sc1nnc2cc(C)c3ccccc3n12 (stereo not drawn)	-7.3%[10.9 µM]	-1.8%	3.5%
SMILES	Peg3 imprint	p53ts 39C kill	p53ts 32C tox
Cc1cc(Nc2cccc(C(F)(F)F)c2)nc2ccc(NC(=O)c3cccnc3)cc12	.	.	12.6µM*
CCc1ccc(-n2nnc(-c3nsc(NC(=O)c4ccccc4Cl)n3)c2C)cc1	-5.4%[10.9 µM]	-26.2%	-1.0%
O=C(CSCSCC(=O)Nc1ccc2c(c1)OCO2)Nc1ccc2c(c1)OCO2	3.3%	-13.7%	-13.9%
Cc1ccc(-n2ncc3c(NC4CCCCCC4)ncnc32)cc1	-17.2%[10.9 µM]	?	?
CCN1CCN(c2cc(C)c3cc(NC(=O)Cc4ccc(OC)c(OC)c4)ccc3n2)CC1	-17.4%	-9.4%	-6.8%
O=C(CCn1c(=O)c2sccc2n(Cc2cccc(F)c2)c1=O)NCc1ccc2c(c1)OCO2	-2.5%[10.9 µM]	-1.4%	7.5%
Cc1ccc(CNS(=O)(=O)c2ccc3[nH]c4c(c3c2)CCCCC4)cc1	-4.6%[10.9 µM]	20µM*	-2.0%
Cc1ccc(-n2nnc(-c3nsc(NC(=O)c4cccc(Cl)c4)n3)c2C)cc1C	-8.0%[10.9 µM]	1.0%	1.6%
Cc1cc(F)ccc1NC(=O)CS(=O)(=O)c1cccc2nsnc12	-8.2%[10.9 µM]	0.0398µM*	14.6%
